The results in this text go back to PubChem BioAssay (EPA / NIEHS).

The source made the active and inactive calls. Rule for the calls: active = hit-call score of the fitted dose curve at least 0.9, where 1 is the maximum; inactive = score below 0.9.

In assay [1] the target is Bile acid receptor (Homo sapiens) (UniProt Q96RI1). In words: ATG_IR1_CIS: Attagene CIS-FACTORIAL HepG2 Assay for human Nuclear Receptor Subfamily 1 Group H Member 4 (NR1H4), IR1 submotif (AID 2282946). The settings on record: IR1 reporter transcription, actives raise or lower the signal. Summed up:
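Cells (human HepG2) carry transiently transfected cis-promoter reporter transcription units. Compounds are incubated 24 h, total RNA is reverse-transcribed and amplified, and labelled fragments are resolved by capillary electrophoresis. Curves use DMSO as baseline.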

A short description of assay [2]: ATG_GRE_CIS: Attagene CIS-FACTORIAL HepG2 Assay for human Glucocorticoid Response Elements (GRE) (AID 2282947). Conditions: HepG2 GRE cis-reporter, Attagene multiplex mRNA; actives raise or lower the signal. The procedure, abridged:
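Assay uses human hepatoma HepG2 cells transfected with cis-promoter reporter units, exposed 24 h. mRNA from reporters detected by RT-PCR plus capillary electrophoresis; DMSO serves as negative control and baseline.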

Assay [3] can be described thus: ATG_ISRE_CIS: Attagene CIS-FACTORIAL HepG2 Assay for human Interferon Regulatory Factor 1 (IRF1) binding to an Interferon-Stimulated Response Element (ISRE) (AID 2282948). Conditions: HepG2 ISRE cis-reporter (Attagene), mRNA transcription readout; actives raise or lower the signal. Summed up: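 Quantitation relies on labelled RT-PCR fragments separated by capillary electrophoresis. Human HepG2 cells bearing cis-promoter reporter constructs were treated 24 h; DMSO served as baseline for bidirectional fitting.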

The nature of assay [4]: ATG_M_32_CIS: Attagene CIS-FACTORIAL HepG2 Assay for M32 Transcription Factor (Internal Marker) (AID 2282949).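 Note: background control marker of the multiplexed CIS panel rather than a real target.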 The settings on record: HepG2 Attagene cis-factorial M32 reporter, mRNA; actives raise or lower the signal. Summed up:
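Internal background marker read-out: RT-PCR/capillary electrophoresis fluorescence of reporter transcripts from transiently transfected HepG2 cells after 24 h chemical exposure. Activity fitted bidirectionally relative to DMSO negative control.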

The nature of assay [5]: ATG_M_06_CIS: Attagene CIS-FACTORIAL HepG2 Assay for M06 Transcription Factor (Internal Marker) (AID 2282950). The settings on record: HepG2 Attagene CIS-FACTORIAL M06 internal marker reporter; actives raise or lower the signal. Summed up:
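Cells (HepG2, transiently carrying cis-driven reporter units) receive chemical for 24 h before RNA isolation. Reporter cDNA is PCR-amplified, FAM-labelled by primer extension, HpaI-digested and sized on a capillary analyser.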

The target of assay [6] is Hypoxia-inducible factor 1-alpha (Homo sapiens) (UniProt Q16665). Put plainly: ATG_HIF1a_CIS: Attagene CIS-FACTORIAL HepG2 Assay for human Hypoxia Inducible Factor 1 (HIF1A) (AID 2282951). Conditions: HepG2 Attagene cis-factorial HIF1a reporter transcription; actives raise or lower the signal. The procedure, abridged:
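Measures endogenous transcription-factor activity through cis-regulated reporter mRNA in HepG2. Cells dosed 24 h; transcripts quantified by RT-PCR with 6-FAM-labelled products separated by capillary electrophoresis; DMSO serves as negative control.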

Assay [7] deals with Hepatocyte nuclear factor 6 (Homo sapiens) (UniProt Q9UBC0). In words: ATG_HNF6_CIS: Attagene CIS-FACTORIAL HepG2 Assay for human Hepatocyte Nuclear Factor 6 (HNF6) (AID 2282952). Conditions: HepG2 Attagene cis-factorial HNF6 reporter transcription; actives raise or lower the signal. Summed up:
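Transiently transfected HepG2 cells expressing cis-regulated reporter transcription units were exposed to chemical for 24 h in a 24-well format. Reporter transcript abundance was determined by fluorescence capillary electrophoresis.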

Assay [8] deals with Heat shock factor protein 1 (Homo sapiens) (UniProt Q00613). Put plainly: ATG_HSE_CIS: Attagene CIS-FACTORIAL HepG2 Assay for human Heat Shock Transcription Factor 1 (HSE) (AID 2282953). Conditions: HepG2 HSE cis-reporter, Attagene RNA transcription; actives raise or lower the signal. Summed up:
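Liver-derived HepG2 cells carry transiently introduced multiple reporter units governed by cis promoters. Reporter RNA measured 24 h post-dose through reverse transcription, PCR amplification, fluorescent labelling and capillary electrophoresis, normalised to DMSO.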

Assay [9] can be described thus: ATG_MRE_CIS: Attagene CIS-FACTORIAL HepG2 Assay for human Metal Responsive Element (MRE) (AID 2282954). The settings on record: HepG2 MRE cis-reporter transcription, Attagene multiplex; actives raise or lower the signal. The procedure, abridged: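 After a 24 h chemical exposure, transiently transfected HepG2 cells yield RNA whose reporter sequences are amplified, FAM-labelled and sized by capillary electrophoresis. Curves are fitted bidirectionally relative to DMSO.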

The nature of assay [10]: ATG_PBREM_CIS: Attagene CIS-FACTORIAL HepG2 Assay for human Phenobarbital-responsive Enhancer Module (PBREM) (AID 2282955). Conditions: HepG2 PBREM cis-reporter, Attagene multiplexed transcription; actives raise or lower the signal. The procedure, abridged:
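Fluorescence of labelled reporter cDNA fragments, resolved by capillary electrophoresis, gives mRNA induction in transfected HepG2 cells treated for 24 h; DMSO serves as negative control and baseline.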

Assay [11] in a line: ATG_PXRE_CIS: Attagene CIS-FACTORIAL HepG2 Assay for human Pregnane X Receptor Element (PXRE) (AID 2282957). Conditions: HepG2 Attagene CIS-FACTORIAL PXRE reporter, mRNA; actives raise or lower the signal. Summed up: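 Cis-element reporter mRNA in human hepatoma HepG2 cells is measured 24 h post-dosing by RT-PCR, primer-extension labeling and capillary electrophoresis; gain or loss of signal is fitted relative to DMSO.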

Assay [12] is described as follows: ATG_RORE_CIS: Attagene CIS-FACTORIAL HepG2 Assay for human RAR-related Orphan Receptor Element (RORE) (AID 2282959). The settings on record: HepG2 Attagene cis-factorial RORE reporter, mRNA; actives raise or lower the signal. Summed up: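 Cells were HepG2 carrying transfected cis-regulated reporter constructs, dosed for 24 hours. Total RNA was reverse-transcribed and reporter cDNA amplified, fluorescently labeled and sized by capillary electrophoresis. Activity was fitted bidirectionally relative to DMSO.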

Assay [13] in a line: ATG_Sox_CIS: Attagene CIS-FACTORIAL HepG2 Assay for human SRY-box transcription factor (SOX) (AID 2282960). Conditions: HepG2 Attagene cis-factorial SOX reporter, mRNA; actives raise or lower the signal. The procedure, abridged: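 Transient MRTU transfection of HepG2; 24 h compound incubation; TriZol RNA, oligo(dT) RT, PCR, 6-FAM primer extension, HpaI cut, CE. Bidirectional fit, DMSO = baseline.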

Assay [14] is described as follows: ATG_SREBP_CIS: Attagene CIS-FACTORIAL HepG2 Assay for human Sterol Regulatory Element Binding (SREBP) (AID 2282962). Conditions: HepG2 Attagene cis-factorial SREBP reporter, mRNA; actives raise or lower the signal. Summed up: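 Twenty-four hours after chemical dosing of transfected HepG2 cultures, reporter RNA was converted to cDNA, amplified, end-labelled with 6-FAM and resolved by capillary electrophoresis. Responses were fitted relative to DMSO.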

Assay [15] concerns the target Signal transducer and activator of transcription 3 (Homo sapiens) (UniProt P40763). In words: ATG_STAT3_CIS: Attagene CIS-FACTORIAL HepG2 Assay for human Signal Transducer and Activator of Transcription 3 (STAT3) (AID 2282963). The settings on record: HepG2, Attagene cis-factorial STAT3 reporter transcription; actives raise or lower the signal. The procedure, abridged:
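After a 24 h compound incubation, total RNA from MRTU-transfected HepG2 cells was converted to cDNA and reporter sequences PCR-amplified, labelled and profiled by capillary electrophoresis. Gain and loss of signal were referenced to DMSO.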

Assay [16] can be described thus: ATG_TA_CIS: Attagene CIS-FACTORIAL HepG2 Assay for human TA Basal Promoter (AID 2282964). The settings on record: HepG2 Attagene CIS-factorial TA basal promoter reporter; actives raise or lower the signal. Summed up: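 Background internal-marker endpoint from a 52-component HepG2 cis-reporter panel. Cells treated 24 h; reporter transcripts quantified via RT-PCR and CE fluorescence against DMSO baseline.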

A short description of assay [17]: ATG_TCF_b_cat_CIS: Attagene CIS-FACTORIAL HepG2 Assay for human T-Cell-Factor with beta-catenin (TCF/b-cat) (AID 2282965). Conditions: HepG2 TCF/beta-catenin cis-reporter transcription, actives raise or lower the signal. The procedure, abridged: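 Endogenous transcription factor activity is captured through cis-promoter reporter constructs transiently introduced into human HepG2 liver cells. Induced reporter mRNA is measured after 24 h and fitted bidirectionally relative to DMSO.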

Assay [18] addresses Paired box protein Pax-6 (Homo sapiens) (UniProt P26367). Put plainly: ATG_Pax6_CIS: Attagene CIS-FACTORIAL HepG2 Assay for human Paired Box 6 (PAX6) (AID 2282956). The settings on record: HepG2 CIS-FACTORIAL PAX6 reporter transcription, RNA readout; actives raise or lower the signal. The procedure, abridged: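 After twenty-four hours of chemical exposure, transfected HepG2 cells are harvested for RNA. Cis-promoter reporter transcripts are amplified, fluorescently labelled and sized by capillary electrophoresis, with gain and loss of signal scored against DMSO.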

Assay [19] in a line: ATG_PPRE_CIS: Attagene CIS-FACTORIAL HepG2 Assay for human Peroxisome Proliferator-activated Response Element (PPRE) (AID 2282958). The settings on record: HepG2 PPRE cis-element reporter, Attagene transcription factor profiling; actives raise or lower the signal. The procedure, abridged: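 Cells are first transfected transiently with the multiplexed reporter library, then dosed for 24 h. Total RNA is reverse-transcribed, amplified, fluorescently end-labeled and HpaI-cut before capillary electrophoresis; activity is fitted bidirectionally against DMSO controls.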

Assay [20] has as its target Transcription factor Sp1 (Homo sapiens) (UniProt P08047). In words: ATG_Sp1_CIS: Attagene CIS-FACTORIAL HepG2 Assay for human Specificity Protein 1 (Sp1) (AID 2282961). Conditions: HepG2 Sp1 cis-reporter transcription, actives raise or lower the signal. The procedure, abridged: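 Endogenous Sp1 activity was gauged in human liver HepG2 cells bearing transfected reporter units under a cis-regulating promoter. After 24 h dosing, reporter mRNA was quantified by RT-PCR with capillary electrophoresis, and activity fitted bidirectionally versus DMSO.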

Chain of Heat shock factor protein 1 (Homo sapiens) (Q00613 whole entry, looked up): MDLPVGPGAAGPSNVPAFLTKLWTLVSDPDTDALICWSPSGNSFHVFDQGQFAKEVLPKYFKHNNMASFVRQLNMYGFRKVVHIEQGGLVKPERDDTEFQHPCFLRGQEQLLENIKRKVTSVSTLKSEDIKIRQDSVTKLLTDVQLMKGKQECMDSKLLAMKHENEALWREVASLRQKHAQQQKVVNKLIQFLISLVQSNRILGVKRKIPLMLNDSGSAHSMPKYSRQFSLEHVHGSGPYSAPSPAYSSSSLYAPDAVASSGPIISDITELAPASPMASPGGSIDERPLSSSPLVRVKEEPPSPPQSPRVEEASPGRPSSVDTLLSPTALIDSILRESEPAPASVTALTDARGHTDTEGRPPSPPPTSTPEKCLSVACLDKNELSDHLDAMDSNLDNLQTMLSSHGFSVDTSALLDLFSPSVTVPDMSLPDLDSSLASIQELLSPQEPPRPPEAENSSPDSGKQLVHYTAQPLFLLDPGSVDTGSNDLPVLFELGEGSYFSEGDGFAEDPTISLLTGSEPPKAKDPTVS
Chain of Bile acid receptor (Homo sapiens) (Q96RI1 whole entry, looked up, the tested form may be a part): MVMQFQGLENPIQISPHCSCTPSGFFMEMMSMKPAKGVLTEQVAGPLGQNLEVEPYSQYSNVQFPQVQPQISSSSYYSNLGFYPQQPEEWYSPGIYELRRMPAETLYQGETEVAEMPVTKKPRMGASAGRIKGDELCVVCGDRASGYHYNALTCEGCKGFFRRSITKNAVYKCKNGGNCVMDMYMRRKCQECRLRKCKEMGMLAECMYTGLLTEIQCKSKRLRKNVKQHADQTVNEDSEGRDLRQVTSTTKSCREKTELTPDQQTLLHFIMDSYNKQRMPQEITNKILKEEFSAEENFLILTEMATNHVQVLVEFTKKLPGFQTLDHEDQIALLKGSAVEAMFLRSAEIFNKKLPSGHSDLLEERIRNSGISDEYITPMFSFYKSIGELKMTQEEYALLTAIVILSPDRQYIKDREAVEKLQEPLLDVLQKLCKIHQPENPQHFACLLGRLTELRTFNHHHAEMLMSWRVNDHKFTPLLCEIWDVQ
Chain of Signal transducer and activator of transcription 3 (Homo sapiens) (P40763 whole entry, looked up): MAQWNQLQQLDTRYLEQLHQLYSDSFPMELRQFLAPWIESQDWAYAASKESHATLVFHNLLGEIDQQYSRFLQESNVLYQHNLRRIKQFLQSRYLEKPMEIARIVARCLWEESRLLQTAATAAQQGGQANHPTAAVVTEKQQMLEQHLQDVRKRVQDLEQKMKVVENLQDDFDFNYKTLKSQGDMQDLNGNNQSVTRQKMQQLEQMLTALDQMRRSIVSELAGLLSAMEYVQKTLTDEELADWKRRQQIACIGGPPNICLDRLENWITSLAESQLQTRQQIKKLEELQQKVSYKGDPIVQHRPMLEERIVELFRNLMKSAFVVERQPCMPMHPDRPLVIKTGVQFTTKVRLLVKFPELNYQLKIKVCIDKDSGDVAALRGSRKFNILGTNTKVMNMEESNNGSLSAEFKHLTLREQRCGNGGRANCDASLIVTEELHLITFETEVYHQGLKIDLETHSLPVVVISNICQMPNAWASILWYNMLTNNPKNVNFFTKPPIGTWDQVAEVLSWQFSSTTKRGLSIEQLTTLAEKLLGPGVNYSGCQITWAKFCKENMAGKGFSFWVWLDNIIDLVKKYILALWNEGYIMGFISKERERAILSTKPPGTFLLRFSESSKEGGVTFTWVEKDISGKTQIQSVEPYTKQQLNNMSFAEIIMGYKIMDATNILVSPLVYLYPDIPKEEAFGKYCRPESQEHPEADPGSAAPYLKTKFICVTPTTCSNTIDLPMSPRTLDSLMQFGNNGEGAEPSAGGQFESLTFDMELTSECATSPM
Chain of Transcription factor Sp1 (Homo sapiens) (P08047 whole entry, looked up): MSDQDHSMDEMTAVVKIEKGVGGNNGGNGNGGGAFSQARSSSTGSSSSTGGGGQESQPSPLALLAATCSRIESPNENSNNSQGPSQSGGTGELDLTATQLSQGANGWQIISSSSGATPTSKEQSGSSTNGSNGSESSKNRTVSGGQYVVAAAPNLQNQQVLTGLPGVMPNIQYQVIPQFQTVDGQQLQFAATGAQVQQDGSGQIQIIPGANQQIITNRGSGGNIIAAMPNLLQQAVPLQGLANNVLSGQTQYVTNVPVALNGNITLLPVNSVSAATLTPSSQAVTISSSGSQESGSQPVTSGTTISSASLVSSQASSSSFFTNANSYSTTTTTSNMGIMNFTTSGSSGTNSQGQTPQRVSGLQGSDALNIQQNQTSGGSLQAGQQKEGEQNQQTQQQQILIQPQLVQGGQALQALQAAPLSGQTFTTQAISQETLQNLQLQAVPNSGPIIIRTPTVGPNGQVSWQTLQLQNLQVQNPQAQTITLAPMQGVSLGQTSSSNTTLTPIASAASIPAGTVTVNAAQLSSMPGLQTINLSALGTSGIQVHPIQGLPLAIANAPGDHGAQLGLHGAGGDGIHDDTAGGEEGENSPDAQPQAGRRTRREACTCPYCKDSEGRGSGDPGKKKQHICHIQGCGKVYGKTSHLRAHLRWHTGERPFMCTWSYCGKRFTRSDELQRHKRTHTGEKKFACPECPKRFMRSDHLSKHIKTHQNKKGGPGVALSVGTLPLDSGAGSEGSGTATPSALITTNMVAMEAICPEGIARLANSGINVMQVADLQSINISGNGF
Chain of Hepatocyte nuclear factor 6 (Homo sapiens) (Q9UBC0 whole entry, looked up): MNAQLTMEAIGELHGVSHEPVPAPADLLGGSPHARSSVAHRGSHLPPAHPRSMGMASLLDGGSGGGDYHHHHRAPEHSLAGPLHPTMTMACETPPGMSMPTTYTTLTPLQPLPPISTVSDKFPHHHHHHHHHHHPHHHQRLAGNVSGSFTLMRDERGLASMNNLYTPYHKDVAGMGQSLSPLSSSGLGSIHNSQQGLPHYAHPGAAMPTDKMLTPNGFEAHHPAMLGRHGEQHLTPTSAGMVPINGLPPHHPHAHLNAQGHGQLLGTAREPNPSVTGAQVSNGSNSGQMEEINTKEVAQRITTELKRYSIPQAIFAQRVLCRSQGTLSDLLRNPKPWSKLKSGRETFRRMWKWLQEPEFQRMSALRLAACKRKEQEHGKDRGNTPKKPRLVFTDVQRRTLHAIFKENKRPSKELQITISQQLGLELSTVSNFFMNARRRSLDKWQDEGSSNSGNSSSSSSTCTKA
Chain of Hypoxia-inducible factor 1-alpha (Homo sapiens) (Q16665 whole entry, looked up): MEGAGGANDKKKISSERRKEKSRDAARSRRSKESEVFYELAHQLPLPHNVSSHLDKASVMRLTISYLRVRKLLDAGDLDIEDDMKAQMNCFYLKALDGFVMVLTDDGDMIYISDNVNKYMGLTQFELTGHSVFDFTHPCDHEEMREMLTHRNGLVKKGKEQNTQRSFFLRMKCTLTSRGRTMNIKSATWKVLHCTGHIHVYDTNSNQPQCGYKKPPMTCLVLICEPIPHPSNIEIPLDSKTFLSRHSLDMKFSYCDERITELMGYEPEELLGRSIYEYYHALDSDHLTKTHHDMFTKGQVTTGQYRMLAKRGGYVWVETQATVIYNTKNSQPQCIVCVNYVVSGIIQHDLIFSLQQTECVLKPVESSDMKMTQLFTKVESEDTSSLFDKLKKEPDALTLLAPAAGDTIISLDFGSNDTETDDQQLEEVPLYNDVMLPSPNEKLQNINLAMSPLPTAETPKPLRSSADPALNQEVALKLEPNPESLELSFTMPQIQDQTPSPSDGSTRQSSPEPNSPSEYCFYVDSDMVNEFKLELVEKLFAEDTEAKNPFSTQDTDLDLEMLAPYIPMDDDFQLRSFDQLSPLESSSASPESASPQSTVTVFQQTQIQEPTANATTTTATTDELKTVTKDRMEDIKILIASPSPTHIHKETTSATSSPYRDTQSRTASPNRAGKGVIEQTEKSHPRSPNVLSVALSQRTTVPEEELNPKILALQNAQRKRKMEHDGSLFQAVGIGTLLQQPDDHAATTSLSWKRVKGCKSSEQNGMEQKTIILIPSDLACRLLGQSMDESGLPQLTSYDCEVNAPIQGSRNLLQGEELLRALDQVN
Chain of Paired box protein Pax-6 (Homo sapiens) (P26367 whole entry, looked up): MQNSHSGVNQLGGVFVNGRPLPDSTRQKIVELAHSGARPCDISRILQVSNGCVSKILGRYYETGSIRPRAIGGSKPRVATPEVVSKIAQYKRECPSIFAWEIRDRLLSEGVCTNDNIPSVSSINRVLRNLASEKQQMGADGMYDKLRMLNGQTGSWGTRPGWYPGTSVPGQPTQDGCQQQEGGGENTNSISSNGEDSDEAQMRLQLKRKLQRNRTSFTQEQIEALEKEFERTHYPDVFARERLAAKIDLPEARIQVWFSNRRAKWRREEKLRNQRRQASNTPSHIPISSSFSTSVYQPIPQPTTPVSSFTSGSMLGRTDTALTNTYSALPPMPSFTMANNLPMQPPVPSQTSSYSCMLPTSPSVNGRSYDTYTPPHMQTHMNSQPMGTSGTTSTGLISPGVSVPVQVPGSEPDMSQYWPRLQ

`CC(C#N)(CCC(=O)O)N=NC(C)(C#N)CCC(=O)O` (stereo not given): the result in assay [1], in assay [2], in assay [3], in [4], in [5] and in [6] was inactive. Besides, the molecule was classed as inactive in assay [7], in assay [8], in assay [9], in [10], in assay [12] and in [13]. The molecule was called inactive in [14], in assay [15], in [16] and in [17]. In assay [11], the AC50 was 26.2 µM (active).
Consider `Nc1cc([N+](=O)[O-])ccc1Cl`, for which the molecule was called inactive in assay [1], in [2], in assay [3], in assay [4], in assay [5] and in assay [6]. Moreover, the molecule was called inactive in assay [7], in assay [8], in assay [9], in assay [10], in assay [18] and in assay [11]. Also, the call in assay [19], in assay [12], in assay [13], in [20], in [14] and in assay [15] was inactive. For the same molecule, the outcome in [16] and in [17] was inactive.
Take `Cc1ccc(C=O)cc1`: the outcome in [1], in [2], in assay [3], in assay [4], in [5] and in [6] was inactive. In addition, the molecule was classed as inactive in assay [7], in [8], in assay [9], in [18], in [11] and in [19]. The molecule was classed as inactive in [12], in [13], in [20], in assay [14], in assay [16] and in assay [17].
`O=Cc1ccc(Cl)c([N+](=O)[O-])c1`: the AC50 in assay [1] is 63.7 µM (active); in assay [3] it was 149 µM (active); in assay [6], 139 µM (active); in assay [7], 134 µM (active); in [8], 142 µM (active); in [9] it was 142 µM (active). In addition, the half-maximal activity concentration (AC50) in assay [18] was 91.2 µM (active); in assay [11], 67.5 µM (active); in assay [13], 109 µM (active); in [20], 146 µM (active); in [14], 137 µM (active); in assay [17], 65.1 µM (active). Besides, the molecule was called inactive in [2], in assay [4], in assay [5], in assay [10], in assay [19] and in assay [12]. Moreover, the molecule was classed as inactive in assay [15] and in assay [16].
Turning to `CC(C)(N)CO`, the molecule was called inactive in [1], in assay [2], in assay [3], in [4], in assay [5] and in assay [6]. Also, the molecule was called inactive in assay [7], in [8], in assay [9], in [18], in assay [11] and in assay [19]. Besides, the molecule was classed as inactive in assay [12], in assay [13], in assay [20], in [14], in assay [15] and in assay [16].
Turning to `c1ccc2c(c1)c1cccc3ccc4cccc2c4c31`, the call in assay [1], in [2], in [3], in assay [4], in [5] and in [6] was inactive. In addition, the molecule was classed as inactive in assay [7], in [8], in [9], in [10], in assay [18] and in [11]. The molecule was classed as inactive in assay [12], in assay [13], in assay [14], in assay [15] and in assay [17].
With `C=CC(C)(C)O`, the molecule was called inactive in [1], in assay [2], in assay [3], in assay [4], in assay [5] and in assay [6]. Moreover, the molecule was classed as inactive in assay [7], in assay [8], in assay [9], in assay [10], in assay [18] and in assay [11]. Besides, the call in assay [19], in assay [12], in [13], in [20], in assay [14] and in assay [15] was inactive. The result in assay [16] and in [17] was inactive.
